Measurements published in PubChem BioAssay (NCATS).
Where “and” joins values, the source holds several entries; their conditions need not be identical. Identical values can stand only once. Results filed as inconclusive are left out. Where a structure was tested more than once in an assay, its records may differ in their call. Calls of active or inactive are those of the source. Unless noted, calls follow the shape of the dose curve; as a rule, active = well fitted curve in the direction sought with a large enough effect; inconclusive = small, poorly fitted or top-dose-only effect, or another doubt; inactive = no such curve, though single readings can be large; an effect the other way counts as inactive or inconclusive.

Tests used:
[1] = Primary qHTS for inhibitors of nuclear receptor binding SET domain protein 2 (NSD2) in an isogenic RCH-ACV NSD2 p.E1099K mutant (9B) (AID 1645876); also: nearly all actives have a fitted effect of over 70% in size; also: potency is read from the fitted curve at half-maximal effect
[2] = Primary qHTS for inhibitors of nuclear receptor binding SET domain protein 2 (NSD2) in an RCH-ACV wild type WT cells (2C) (AID 1645877); also: nearly all actives have a fitted effect of over 70% in size; also: potency is read from the fitted curve at half-maximal effect
[3] = qHTS drug screen for cell cycle checkpoint inhibitors in PARPi-resistant BRCA-mutant ovarian cancer cell lines. (AID 1963452; calls by dose curve; also: potency is read from the fitted curve at half-maximal effect); details: PEO1/OlaR viability, CellTiter-Glo luminescence, 96 h; for Z-AUC: stronger effect = lower value
In short: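 PEO1, PEO4 and PEO1/OlaR ovarian cancer cells, 600 per well, exposed 96 h at 37C to a dilution series. Viability read by CellTiter-Glo luminescence, normalized to DMSO and empty wells; activity summarized as Z-AUC.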

[4] = biological target: Phospholipid hydroperoxide glutathione peroxidase GPX4 (Homo sapiens) (UniProt P36969); assay: Primary qHTS Assay for Inhibitors of Recombinant Selenoprotein Glutathione Peroxidase 4 (GPX4) (AID 1845192); also: nearly all actives have a fitted effect of over 65% in size; also: potency is read from the fitted curve at half-maximal effect
Chain of Phospholipid hydroperoxide glutathione peroxidase GPX4 (Homo sapiens) (P36969 whole entry, looked up): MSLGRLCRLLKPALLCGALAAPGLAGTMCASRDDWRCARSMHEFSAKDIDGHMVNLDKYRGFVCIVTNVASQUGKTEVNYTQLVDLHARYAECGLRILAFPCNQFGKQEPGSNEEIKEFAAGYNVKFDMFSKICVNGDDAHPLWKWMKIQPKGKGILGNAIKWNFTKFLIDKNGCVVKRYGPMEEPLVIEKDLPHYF
In short: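 GR-coupled assay: recombinant GPX4 preincubated 30 min with compound at room temperature; final 200 nM GPX4, 1 mM GSH, 0.5 mM cumene hydroperoxide, 0.5 mM NADPH, 100 nM GR, 0.01% BSA, pH 7.5 Tris. NADPH fluorescence (340/450 nm) read at 0 and 15 min.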

[5] = biological target: Glutathione peroxidase 1 (Homo sapiens) (UniProt P07203); assay: Primary qHTS Assay for Inhibitors of Recombinant Selenoprotein Glutathione Peroxidase 1 (GPX1) (AID 1845191); also: nearly all actives have a fitted effect of over 65% in size
Chain of Glutathione peroxidase 1 (Homo sapiens) (P07203 whole entry, looked up): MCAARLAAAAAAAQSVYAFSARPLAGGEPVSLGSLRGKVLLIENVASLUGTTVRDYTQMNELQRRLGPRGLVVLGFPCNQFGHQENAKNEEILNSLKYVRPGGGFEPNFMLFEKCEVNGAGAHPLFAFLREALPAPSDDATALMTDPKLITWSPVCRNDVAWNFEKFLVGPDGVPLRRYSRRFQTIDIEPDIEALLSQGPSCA
In short: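 GR-coupled assay: compounds preincubated 30 min at room temperature with GPX1, then reaction started with CHP; final 10 nM GPX1, 1 mM GSH, 0.5 mM CHP, 0.5 mM NADPH, 100 nM GR, 0.01% BSA, pH 7.5 Tris buffer. NADPH fluorescence (340/450 nm) read at 0 and 15 min.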

[6] = biological target: Rap guanine nucleotide exchange factor 3 (Homo sapiens) (UniProt O95398); assay: Confirmatory qHTS for antagonist of cAMP-regulated guanine nucleotide exchange factor 3 (EPAC1) (AID 1645880);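 also: plate controls were DMSO only for no effect and full effect of the ATA control for full effect; nearly all actives have a fitted effect of over 55% in size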
Chain of Rap guanine nucleotide exchange factor 3 (Homo sapiens) (O95398 whole entry, looked up): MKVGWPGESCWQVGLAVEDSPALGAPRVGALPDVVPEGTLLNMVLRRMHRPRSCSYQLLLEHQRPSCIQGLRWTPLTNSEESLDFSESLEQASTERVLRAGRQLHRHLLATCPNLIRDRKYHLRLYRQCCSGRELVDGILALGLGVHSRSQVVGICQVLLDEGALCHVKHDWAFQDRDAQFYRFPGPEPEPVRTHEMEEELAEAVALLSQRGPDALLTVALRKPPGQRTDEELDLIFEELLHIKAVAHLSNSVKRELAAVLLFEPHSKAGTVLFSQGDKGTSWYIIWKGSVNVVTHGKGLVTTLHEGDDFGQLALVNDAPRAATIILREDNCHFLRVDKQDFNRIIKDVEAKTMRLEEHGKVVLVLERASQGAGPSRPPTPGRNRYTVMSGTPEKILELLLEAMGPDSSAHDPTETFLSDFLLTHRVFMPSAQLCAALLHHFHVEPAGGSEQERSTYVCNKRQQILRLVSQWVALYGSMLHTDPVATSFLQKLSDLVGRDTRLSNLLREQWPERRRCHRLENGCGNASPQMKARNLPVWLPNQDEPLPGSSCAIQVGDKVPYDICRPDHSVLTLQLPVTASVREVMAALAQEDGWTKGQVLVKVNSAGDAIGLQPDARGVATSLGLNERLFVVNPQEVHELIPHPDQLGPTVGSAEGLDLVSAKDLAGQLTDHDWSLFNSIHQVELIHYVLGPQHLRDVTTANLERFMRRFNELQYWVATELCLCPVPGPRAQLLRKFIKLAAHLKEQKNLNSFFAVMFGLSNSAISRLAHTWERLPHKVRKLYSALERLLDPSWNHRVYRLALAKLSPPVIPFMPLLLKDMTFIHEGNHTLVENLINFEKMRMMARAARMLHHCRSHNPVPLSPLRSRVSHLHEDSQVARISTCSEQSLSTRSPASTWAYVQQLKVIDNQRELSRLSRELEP
In short: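 Nucleotide exchange uses 100 nM EPAC1, 250 nM RAP1B-BODIPY-GDP and 50 uM GDP, with compounds in a concentration-titration series. After 5 min at room temperature, fluorescence (480 nm ex/540 nm em) is read every 5 min for 30 min. Data are normalized to control ATA and DMSO.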

[7] = measured here: PEO1 parental Z-AUC

Structure (SMILES): CCOC(=O)C1=CCCCC1S(=O)(=O)Nc1ccc(F)cc1Cl (stereo not given)
- Potency [1]: 20.9 µM (active)
- Potency [2]: 18.6 µM (active)
- Z-AUC [3]: 1.33 (inactive)
- Z-AUC [3, 7]: 1.11
- Z-AUC ([3]; measured here: PEO4 Z-AUC): 1.15

Structure (SMILES): COc1cc(OC)cc(N2CCN(C(=O)Nc3nc4cc(F)ccc4nc3OC)CC2)c1
- Potency [1]: 20.9 µM (active)
- Potency [2]: 26.3 µM (active)
- Potency [4]: inactive
- Z-AUC [3]: -0.785 (inactive)
- Z-AUC [3, 7]: -0.317
- Z-AUC ([3]; measured here: PEO4 Z-AUC): 0.136

Structure (SMILES): CN[C@H]1CN(c2ccc3c(=O)c(C(=O)O)cn(-c4nccs4)c3n2)C[C@@H]1OC
- Potency [1]: 0.135 µM (active)
- Potency [2]: 0.0762 µM (active)
- Potency [4]: inactive
- Potency [3]: 1.59 µM (active)
- Z-AUC [3]: -0.941 (inactive)
- Z-AUC [3, 7]: -1.7 and -1.57
- Z-AUC ([3]; measured here: PEO4 Z-AUC): -1.25 and -1.14

Structure (SMILES): CC/C(=C(/c1ccc(/C=C/C(=O)O)cc1)c1ccc2[nH]ncc2c1)c1ccc(F)cc1Cl
- Potency [2]: 23.5 µM (active)
- Potency [5]: inactive
- Potency [4]: 4.04 µM (active)
- Z-AUC [3]: 1.39 (inactive)
- Z-AUC [3, 7]: 0.628
- Z-AUC ([3]; measured here: PEO4 Z-AUC): -0.0261

Structure (SMILES): COc1ccc(SC[C@H](Cc2ccccc2)N2CC[C@@H](C)CCC2=O)cc1
- Potency [6]: inactive

Structure (SMILES): C[C@H]1C[C@@H](n2c(Nc3ccc(OC(F)(F)F)cc3)nc3cc(CCC(=O)O)ccc32)CC(C)(C)C1
- Potency [1]: inactive
- Potency [4]: 2.55 µM (active)
- Z-AUC [3]: 0.184 (inactive)
- Z-AUC [3, 7]: 0.953
- Z-AUC ([3]; measured here: PEO4 Z-AUC): 0.855

Structure (SMILES): O=C(O)CNC(=O)c1ncc(-c2cccc(Cl)c2)cc1O
- Potency [2]: inactive
- Z-AUC [3]: -0.0287 (inactive)
- Z-AUC [3, 7]: 0.803
- Z-AUC ([3]; measured here: PEO4 Z-AUC): 0.828

Structure (SMILES): Cc1ccc(C(=O)OCc2ccc([C@@H](CN)C(=O)Nc3ccc4cnccc4c3)cc2)c(C)c1
- Potency [1]: 4.07 µM (active)
- Potency [2]: 3.62 µM (active)
- Potency [4]: inactive
- Z-AUC [3]: -1.52 (inactive)
- Z-AUC [3, 7]: -0.919
- Z-AUC ([3]; measured here: PEO4 Z-AUC): -0.26
